Compounds with a hit are over-represented: about 3.1% of the library has one in this group of screens.
VDR inhibitor = blocks the human vitamin D receptor. P11473. VDR-SRC2-3 peptide fluorescence polarization, 2 h. Potency, µM, usual class: inhibitors. 0.93% of 400,000 active
Target sequence (P11473 whole entry, looked up): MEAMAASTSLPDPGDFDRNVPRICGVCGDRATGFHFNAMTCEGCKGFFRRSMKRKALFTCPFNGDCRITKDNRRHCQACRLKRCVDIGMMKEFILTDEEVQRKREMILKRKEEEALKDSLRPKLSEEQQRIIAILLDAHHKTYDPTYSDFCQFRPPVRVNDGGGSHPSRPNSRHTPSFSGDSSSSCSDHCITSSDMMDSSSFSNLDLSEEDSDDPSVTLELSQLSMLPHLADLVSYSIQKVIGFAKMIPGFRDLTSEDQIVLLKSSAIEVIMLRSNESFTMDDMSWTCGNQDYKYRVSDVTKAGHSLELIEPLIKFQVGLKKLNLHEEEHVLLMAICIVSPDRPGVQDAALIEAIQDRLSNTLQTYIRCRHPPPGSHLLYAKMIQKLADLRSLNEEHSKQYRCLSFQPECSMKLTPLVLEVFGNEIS
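Signal is fluorescence polarization, reporting how far test compounds block the interaction of VDR with the SRC2-3 coregulator peptide after a 2 h room-temperature incubation.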
Pin1 inh = inhibitors of human Pin1 | Q13526 | Pin1 FP peptide displacement, HiFluor488, 10 min | Potency, µM (series often up to 115 µM), hits mostly inhibitors | 0.009% of 390,000 active | AID 504891; active means well fitted inhibition curve with a large enough effect in the polarisation, with a control signal flat, not every such curve was filed as active; inconclusive means small, poorly fitted or top-dose-only effect, or effect the other way, or a change in a side signal; inactive means no such curve, though single readings can be large or run the other way; the % refers to the polarisation
PLK1 PBD inh = inhibitors of human PLK1 polo-box domain binding. Plk1 PBD binding of FITC phosphopeptide, fluorescence polarization. Potency, µM, hits mostly inhibitors. P53350. 2.8% of 360,000 active; further: series mostly up to about 57 µM; nearly all actives have a fitted effect of over 65% in size
ASM inhibitor = human S-ASM enzyme inhibition; 0.006% of 340,000 active; P17405; placental ASM, HMU-PC fluorogenic substrate, 60 min; Potency, µM (top dose mostly 57.5 µM), usual class: inhibitors
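Fluorogenic HMU-PC substrate (9 uM final) is turned over by placental ASM in 60 min at 37 C after a 10 min compound preincubation. Reaction ended by alkaline stop (pH 10), with fluorescence read at 386/447 nm.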
Tb PFK inh-1 = blocks T. brucei phosphofructokinase; O15648; T. brucei PFK, ADP-Glo luminescence; Potency, µM (titrated, usually from 57.5 µM), usual class: inhibitors; 0.17% of 330,000 active; further: nearly all actives have a fitted effect of over 60% in size
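Compounds were pin-transferred as a titration series up to 57 uM into substrate buffer (0.5 mM F6P, 0.1 mM ATP, pH 8.0), then 1.25 nM PFK was added and reactions ran 45 min before ADP-Glo detection.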
TDP1 block = blocks human tyrosyl-DNA phosphodiesterase 1. recombinant TDP1, AlphaScreen DNA substrate cleavage. Potency, µM (highest dose often 130 µM), actives largely listed as inhibitors. 0.28% of 350,000 active; further: nearly all actives have a fitted effect of over 40% in size
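Signal: AlphaScreen proximity between streptavidin donor and anti-FITC acceptor beads on intact substrate. Reaction: Tdp1 1 nM, substrate 15 nM final, 5 min RT after 15 min compound preincubation.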
Tb PFK KinaseGlo = orthogonal confirmation of T. brucei phosphofructokinase inhibitors; Potency, µM (doses to about 57.5 µM); AID 504636; shares compounds with Tb PFK inh-1; Tb PFK enzyme, ATP depletion, Kinase-Glo Plus luminescence; 47% of 1,100 active; calls by dose curve; further: nearly all actives have a fitted effect of over 60% in size
Tb PFK inh-2 = validation of T. brucei phosphofructokinase inhibitors; 41% of 1,100 active; AID 504637; Potency, µM (doses to about 57.5 µM), hits mostly inhibitors; shares compounds with Tb PFK inh-1; purified T. brucei PFK, ADP-Glo luminescence, 45 min; further: nearly all actives have a fitted effect of over 60% in size
A number is an active result; – = inactive; ? = inconclusive; · = no result given; [ ] = another dose, or the depositor's remark. Unless noted, the call rests on the fitted dose curve; in most records, active means well fitted curve in the direction sought with a large enough effect; inconclusive means small, poorly fitted or top-dose-only effect, or another doubt; inactive means no such curve, though single readings can be large; an effect the other way counts as inactive or inconclusive.

SMILES	VDR inhibitor	Pin1 inh	PLK1 PBD inh	ASM inhibitor	Tb PFK inh-1	TDP1 block	Tb PFK KinaseGlo	Tb PFK inh-2
Clc1ccc(C[n+]2cc(-c3ccccc3)n3c2CCC3)cc1Cl	–	–	–	–	?	–	6.7µM	11µM
CCN1C(=O)N/C(=C/c2ccc(C)o2)C1=O	89µM	–	–	–	13µM	–	?	?
O=C1NC(=O)C(=Cc2ccc3ccccc3c2)C(=O)N1	?	–	4.2µM	–	–	–	·	·
O=C(CN1C(=O)CN=C(c2ccccc2)c2ccccc21)Nc1cccc(C(F)(F)F)c1	–	–	·	·	·	–	·	·
CCCCc1nc2ccccc2c(=O)n1-c1cccc(OC)c1	–	–	·	·	·	–[12.3 µM]	·	·
O=C(c1ccccc1)c1cn(CC(=O)N2CCOCC2)c2ccccc12	–	–	24µM	–	–	–	·	·
NCC(N)C(=O)c1ccccc1 (centres undefined)	–	·	·	·	·	–	·	·
CC(C)c1c(Cl)c(O)c(-c2ccccc2)c(=O)n1-c1ccc(F)cc1	–	–	–	–	?	·	?	?
O=C(CN1C(=O)/C(=C2\SC(=S)N(CCS(=O)(=O)O)C2=O)c2ccccc21)Nc1cccc(Br)c1	?	·	6.7µM	–	26.9µM	·	4.26µM	7.57µM
COC[C@]12CN(C=O)C3C4C(OC)C1[C@@]3(C1CC3(O)C(OC)C(O)C4(OC(C)=O)C1C3OC(=O)c1ccccc1)[C@@H](OC)CC2O (some centres undefined)	–	·	·	·	·	–	·	·
CCOc1ccc2c(c1)c(C(C)=O)c(C)n2Cc1ccco1	–	–	–	–	–	–	·	·
CC(C)C[C@H](NC(=O)[C@H](CC(C)C)NC(=O)[C@H](Cc1ccccc1)NC(=O)[C@@H](N)Cc1ccc(O)cc1)C(=O)N[C@@H](CCCN=C(N)N)C(=O)N[C@@H](CC(N)=O)C(=O)N1CCC[C@H]1C(=O)O	–	·	·	·	·	–	·	·
O=C(Nc1ccon1)c1cccn(Cc2cccc(Cl)c2)c1=O	–	–	·	·	·	–	·	·
O=C(O)CCc1nn2cc(-c3ccccc3)nc2[nH]c1=O	–	–	–	–	?	–	–	–
CCc1nnc(NC(=O)CSc2nc(C)c3c(c2C#N)CCCC3)s1	–	–	–	–	?	–	–	–
COc1cc(-c2ccc(N)c(OC)c2)ccc1N	–	–	–	–	–	–	·	·
CC(=O)c1cccc(OCC(=O)N(C)CC(=O)NCc2ccco2)c1	–	·	?	–	19µM	7.08µM	2.39µM	2.69µM
CC[C@H](C)[C@H](NC(=O)[C@@H]1CCCN1C(=O)[C@H](CCC(=O)O)NC(=O)[C@@H](NC(=O)[C@H](Cc1ccccc1)NC(=O)[C@@H]1CCCN1C(=O)[C@@H](N)Cc1ccc(O)cc1)C(C)C)C(=O)O	–	·	·	·	·	–	·	·
CCOC(=O)[C@]12Cc3c(cc(OC)c(OC)c3OC)[C@H]1N(C(C)C)C(=O)c1ccccc12	·	·	13µM	·	·	·	·	·
O=[N+]([O-])c1ccc(-[n+]2c(-c3ccccc3)cc(-c3ccccc3)cc2-c2ccccc2)cc1	–	–	–	–	–	·	·	·
O=C(CCNc1ccc(F)c(Cl)c1)c1ccco1	–	–	–	–	?	–	13µM	21µM
CCOc1ccccc1NC(=O)COc1coc(CN2CCc3ccccc32)cc1=O	–	–	–	–	?	–	–	–
Cc1ccc(-c2ccc(/C=N/N=C3/NC(=O)C(CC(=O)O)S3)o2)c([N+](=O)[O-])c1 (centres undefined)	?	–	–	–	?	–	–	?
CC(C)(N)Cc1ccc(Cl)cc1	–	·	·	·	·	–	·	·
O=C(Cc1ccc(Cl)c(Cl)c1)Nc1cccc(S(=O)(=O)N2CCOCC2)c1	–	–	–	–	21µM	–	9.5µM	17µM
O=C(OCC(=O)N1CCN(c2cccc(Cl)c2)CC1)c1ccco1	–	–	–	–	21µM	–	24µM	?

Screens deposited in PubChem BioAssay by National Center for Advancing Translational Sciences (NCATS).
